KDM5B inhibitor: inhibitors of human KDM5B histone demethylase | 220,000 tested, 2.6% active | KDM5B demethylase, FDH-coupled NADH fluorescence (FDH is formaldehyde dehydrogenase) | Potency, µM (titrated, usually from 57.7 µM), most hits filed as inhibitors | Q9UGL1; active = well fitted inhibition curve with a large enough effect; note: 0% is about no effect; nearly all actives have a fitted effect of over 70% in size
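KDM5BΔAP (200 nM final) in 50 mM HEPES pH 7.5, 0.01% Tween-20 was preincubated 10 min at RT with compound over a concentration range. Substrate mix (H3K4me3 12.5 µM, α-KG 25 µM, Fe²⁺, ascorbate, NAD⁺, FDH) was added, and NADH fluorescence change over 30 min gave dose-response curves.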
An asterisk follows results filed as active; i = inactive. This excerpt belongs to a sample that is enriched for hits. Potency is the fitted concentration of half-maximal effect.

SMILES	KDM5B inhibitor
O=C(O)CCC(=O)N1N=C(c2ccc3c(c2)OCO3)CC1c1ccccc1 (stereo not given)	i
CCn1nc(C)c(CN2CCC3(CC2)CN(c2ccncn2)CC3CO)c1C (stereo not given)	i
CC(C)NC(=O)N[C@H]1CCN2C(=O)c3cc(/C=C/c4ccccc4)ccc3NC(=O)[C@H]12	35µM*
COCCN1CCCCCC(O)c2cc(C(=O)NCCc3nc4ccccc4n3C)ccc21 (stereo not given)	i
CN(c1cc(=O)c2ccnc(-c3ccc(O)c(F)c3)c2o1)C1CCOCC1	32µM*
CCN(CC)CCNC(=O)c1ccc(CN2CC(=O)N3CCCC3C2=O)cc1 (stereo not given)	i
CCCN1CCN(C(=O)c2cc(NC(=O)C3CCC3)cc3nc(C)ccc23)CC1	22µM*
O=C1CCN(S(=O)(=O)c2ccccc2)CCCN(C(=O)CCc2nc3ccccc3[nH]2)CCN1	i
COC(=O)[C@H](NC(=O)[C@@H]1[C@@H](NC(=O)Nc2cccc(SC)c2)CCN1C(=O)c1cccn1C)C(C)C	i
CN(C)C[C@@H]1CN(c2ccccn2)C[C@H]1NC(=O)NC(C)(C)C	32µM*
CC(C)(C)c1ccc(C(=O)Nc2ccc(C(O)[C@H]3COCC(=O)N3Cc3ccccn3)cc2)cc1 (stereo not given in full)	i
COc1ccc(C)cc1-c1nccc2c(=O)cc(-c3cnn(C)c3)oc12	i
O=C(c1cn(C2CCCCC2)nn1)N1CCCC(C(=O)N2CCOCC2)C1 (stereo not given)	i
COc1ccc(NC(=O)O[C@@H]2CO[C@H]3[C@@H]2OC[C@@H]3NS(=O)(=O)c2ccc(NC(C)=O)cc2)cc1	i
O=C(CN1CCN(c2ccc(C(F)(F)F)cn2)CC1)NC1CCS(=O)(=O)C1 (stereo not given)	i
CCCC(=O)N1N=C(c2cccc(NS(=O)(=O)CC)c2)CC1c1ccco1 (stereo not given)	i
Cc1ccc(OCC(=O)N2CCC(c3noc(-c4ccccn4)n3)C2)cc1 (stereo not given)	i
FC(F)(F)c1cccc(N2CCN(Cc3ncc(-c4ccccc4)o3)CC2)c1	i
CCc1cccc(C)c1NC(=O)COC(=O)c1cc(C)nc2ccccc12	i
CC(C)C(Br)C(=O)Nc1ccc(F)cc1 (stereo not given)	i
Cc1ccc(CC(=O)N2CCN(c3nnc4ccc(C(F)(F)F)cn34)CC2)cc1	i
O=C(NCc1ccc2c(c1)OCO2)c1ccc(CN2CCc3ccccc3C2)cc1	i
O=C(Nc1ccccc1)c1ccc(Cn2ccn3nc4c(c3c2=O)CCCC4)cc1	22µM*
Cn1nc2n(c1=O)CCC(N)CC2 (stereo not given)	i
N#Cc1cccc(NC(=O)N2C[C@@H]3C[C@H](C2)c2ccc(-c4ccc(OC(F)(F)F)cc4)c(=O)n2C3)c1	i
SMILES	KDM5B inhibitor
CC(C)Oc1ccc(CN2CCC(CO)(Cc3ccccc3Cl)CC2)cc1CO	i
COC[C@@H]1CN(c2cnccn2)C[C@H]1C(=O)NCc1ccccc1F	20µM*
Cc1cc(C)c(C(=O)OCC(=O)N2CCN(S(=O)(=O)c3ccc4ccccc4c3)CC2)c(C)c1	i
COc1cccc(N2C(=O)NC(=NC3CCCCC3)C23CCN(CCC(C)C)C3)c1 (stereo not given)	i
COc1ccc(F)cc1Nc1cnc2ccc(N(C)C)nn12	32µM*
CCOc1ccccc1NC(=O)c1cc2c(N3CCSCC3)nc(C)cn2n1	28µM*
COCc1cc(NCCCNc2cccnc2)ncn1	14µM*
CC(=O)Nc1ccc(NC(=O)CSc2nnc3ccc(-c4ccc(F)cc4)nn23)cc1	i
CNC(=O)[C@@H]1CN(C(=O)c2cc3ccccc3[nH]2)C[C@H]1COC	i
Cc1ccc2nc(CCCO)[nH]c2c1	i
COc1ccc(CNC(=O)c2sccc2-c2ccccc2)cc1OC	i
Cc1cc(Cl)ccc1OCC(=O)N[C@@H]1CCOC[C@H]1OCC(=O)O	i
O=C(c1ccncc1)N1CCCC(n2cc(-c3nc(C4CC4)no3)nn2)C1 (stereo not given)	i
CN1CCN(CN2C(=O)C(O)(CC(=O)c3ccccn3)c3ccccc32)CC1 (stereo not given)	i
CC(C)(CC(=O)O)CC(=O)N1CCN2C(=O)c3cc(-c4ccccc4F)ccc3NC(=O)[C@@H]2C1	i
COCc1cc(=O)[nH]c(-c2ccccc2OC(F)(F)F)n1	i
Cc1ccc(OC(=O)N2CCC(COc3ccc4c(cnn4CCC(=O)O)c3)CC2)cc1	i
CN(CC(=O)NC(=O)NCC(F)(F)F)CC(=O)Nc1ccc(F)cc1	i
O=C1CC(c2noc(-c3ccc4c(c3)OCO4)n2)CN1c1ccc(Cl)cc1 (stereo not given)	28µM*
COc1ccc(-c2nc(CC(=O)NC3CCN(Cc4ccccc4)CC3)cs2)cc1	i
CCOC(=O)c1noc2ncn(Cc3nc(-c4cccc(OC)c4OC)oc3C)c(=O)c12	i
CCN(CC)CCNC(=O)Cn1nc(C)n2nc(-c3ccccc3)cc2c1=O	i
COCCNC(=O)c1cc(-c2ccc(OC)cc2)nc2c1c(C1CCCN1)nn2C (stereo not given)	79µM*
COc1ccccc1-c1cc(C(=O)NCc2ccc(F)cc2)c2cnn(C)c2n1	89µM*
Cc1ccc(C(=O)CC(SCC(=O)O)c2ccc(Cl)cc2)cc1 (stereo not given)	i
SMILES	KDM5B inhibitor
Cc1cccc(-n2nc(-c3c(C)nc4scc(CC(=O)N5CCCC5)n4c3=O)cc2C)c1	28µM*
COc1ccc(-n2nnnc2C2CCN(S(=O)(=O)c3ccccc3Cl)CC2)cc1	i
CC(C)(C)c1ccc(C(=O)NC(Nc2cccc(Cl)c2)C(Cl)(Cl)Cl)cc1 (stereo not given)	i
CC(C)c1ccc(NC(=O)N2CC[C@@H](CC(=O)O)[C@@H](CC3=NCCc4ccccc43)C2)cc1	i
Cn1ccnc1CN1CCN(c2nccc(-c3cccnc3)n2)CC1	i
Cc1ccc(S(=O)(=O)NC[C@H]2O[C@@H](CC(=O)N3CCN(c4ccccc4)CC3)[C@H](O)[C@@H]2O)cc1	i
Cc1ccc(CN2CCc3nc(C(C)C)nc(-c4ccc(O)cc4)c3CC2)cc1	i
O=C(c1cnccn1)N1CC(F)(F)C[C@H]1c1nc(-c2ccncc2)no1	i
Cc1cc(C(=O)NCc2ccc3c(c2)OCO3)c(C)o1	i
Cc1cc(C)c2c(CC(=O)N3CCc4c(nc[nH]c4=O)C3)coc2c1C	i
CCCn1cc(C(=O)n2nc(C)cc2C)c(S(=O)(=O)N2CCN(c3ccc(Cl)cc3)CC2)n1	i
Cc1ccc(CNC(=S)NNC(=O)C(C)(C)O)cc1	i
CCCSc1nc2c(c(=O)n(C)c(=O)n2C)n1Cc1ccccc1Cl	i
CCNc1c(NC(=O)Nc2cccc(C)c2)c(=O)oc2ccccc12	i
COCCN1CCCNCC1	i
COc1ccc(N2C(=O)CCC2(C)C(=O)NC2CCCC2)c(OC)c1 (stereo not given)	i
COCc1ccc2c(c1)c(OC(C)(C)C(=O)NCCCn1ccnc1)nn2Cc1cccc(OC)c1	22µM*
O=C(CCC1CCN(S(=O)(=O)c2ccccc2F)CC1)NCc1ccncc1	i
COC1CN(c2ccc(C)cc2)C12CCN(C(=O)COc1ccc(F)cc1)CC2 (stereo not given)	i
COc1cc(F)ccc1-c1ccc(=O)n(Cc2cccc(F)c2)n1	i
O=C1COc2ccc(-c3cc(F)cc(F)c3)nc2CN1Cc1ccccc1F	i
CS(=O)(=O)N1CCC(C2CCN(C(=O)c3ccc4nc[nH]c4c3)C2)CC1 (stereo not given)	i
CCc1nc2c(=O)n(CC(=O)NCc3ccc(F)cc3Cl)nc(C)c2s1	i
CNC(=O)[C@@H](c1ccc(OC)cc1)N1CCC[C@H]1C(=O)N1CCCC1	i
Cn1ncc2c(C(=O)N3CCN(c4ncccn4)CC3)cc(-c3ccc(Cl)nc3)nc21	i
COc1ccc(/C=C/c2ccc3c(c2)C(=O)N2CC[C@H](NC(=O)COCC(=O)O)[C@H]2C(=O)N3)cc1	22µM*
Oc1ccc(-c2nc(C3CC3)nc3c2CN(Cc2ccc(OC(F)(F)F)cc2)CC3)cc1	i

Screens from PubChem BioAssay.
